Bioassay records (PubChem BioAssay)
This is a sample that favours compounds with a hit; in the whole collection about 2.9% have one here.
D3 antag – qHTS of D3 Dopamine Receptor Antagonist: qHTS; hit rate 2.5% among 360,000; D3R cells, DiscoveRx beta-arrestin luminescence, antagonist mode; active compounds read low; D(3) dopamine receptor (Homo sapiens), P35462; max response, negative = inhibition, %; in the data active = max response below about -50%; inconclusive = no clear call, values can overlap the other calls
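Cells plated overnight at 1500 cells/well, then exposed to library compounds with dopamine controls for 90 minutes at 37 degrees C. DiscoveRx reagent added for 30–60 minutes at room temperature; luminescence read, quantitative HTS format.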
Rango complex inh – qHTS Assay for Inhibitors of Rango (Ran-regulated importin-beta cargo) - Importin beta complex formation; Rango CFP/YFP FRET sensor + importin beta, 45 min; Potency, µM (titrated, usually from 92.2 µM); Importin subunit beta-1 (Homo sapiens), Q14974; hit rate 0.031% among 340,000; note: nearly all actives have a fitted effect of over 15% in size
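FRET biosensor (snurportin 1 IBB flanked by EYFP and cerulean), 50 nM, with compound 5 min, then 0.125 microM importin beta in PBS, 1 mM DTT, 0.02% Tween-20, 0.1% BSA. CFP/YFP ratio read after 45 min at room temperature; pre-read flags interference.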
DRD3 agonist – qHTS of D3 Dopamine Receptor Agonist: qHTS; D3R DiscoveRx beta-arrestin cells, luminescence, 90 min; max activation, %; hit rate 0.58% among 410,000; in the data active = max activation above about 30%
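Agonist mode: compounds and dopamine controls were applied to plated cells for 90 min at 37 degrees C after an overnight attachment at 1500 cells/well. Luminescent read-out followed 30 - 60 minutes at room temperature with DiscoveRx detection reagent.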
Rango dissoc inh – qHTS Assay for Inhibitors of RanGTP induced Rango (Ran-regulated importin-beta cargo) - Importin beta complex dissociation; Biochemical FRET Rango-importin beta, RanGTP-induced dissociation; hit rate 0.071% among 340,000; Potency, µM (highest dose often 46.1 µM); note: nearly all actives have a fitted effect of over 45% in size
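FRET read at 45 min, room temperature: inhibitors block the CFP/YFP signal rise when RanGTP (0.6 uM Ran, 2 mM GTP, 0.2 uM RCC1) frees Rango (0.1 uM) from importin beta (0.25 uM). Pre-read after 5 min compound exposure flags interference.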
MmCpn inh – Inhibitors of TCP-1 ring complex (TRiC) of Methanococcus maripaludis (MmCpn): qHTS. Chaperonin Mm-Cpn (Methanococcus maripaludis). purified Mm-Cpn ATPase, ADP Transcreener TR-FRET. Potency, µM (doses to about 76.9 µM), hits mostly inhibitors. hit rate 0.031% among 330,000. AID 504842, 2011; active = well fitted inhibition curve with a large enough effect; inconclusive = small, poorly fitted or top-dose-only effect; note: nearly all actives have a fitted effect of over 80% in size
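TR-FRET (320 nm excitation; 590 and 665 nm emission) reports ADP made from 10 uM ATP by 25 nM enzyme; compounds were preincubated 10 min, reaction run 30 min, both at 37°C.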
TSG101-PTAP inh – qHTS Assay for Iinhibitors of HIV-1 Budding by Blocking the Interaction of PTAP/TSG101. Tumor susceptibility gene 101 protein (Homo sapiens), Q99816. 340,000 tested, under 10 active. AID 493005, 2010. Potency, µM (series often up to 115 µM), actives largely listed as inhibitors. Fluorescence polarization, FITC-PTAP peptide / Tsg101 binding; active = well fitted inhibition curve with a large enough effect in the main read-out, with a control signal flat, not every such curve was filed as active; inconclusive = small, poorly fitted or top-dose-only effect, or effect the other way, or a change in a side signal; inactive = no such curve, though single readings can be large or run the other way
Target sequence (Q99816 whole entry, looked up): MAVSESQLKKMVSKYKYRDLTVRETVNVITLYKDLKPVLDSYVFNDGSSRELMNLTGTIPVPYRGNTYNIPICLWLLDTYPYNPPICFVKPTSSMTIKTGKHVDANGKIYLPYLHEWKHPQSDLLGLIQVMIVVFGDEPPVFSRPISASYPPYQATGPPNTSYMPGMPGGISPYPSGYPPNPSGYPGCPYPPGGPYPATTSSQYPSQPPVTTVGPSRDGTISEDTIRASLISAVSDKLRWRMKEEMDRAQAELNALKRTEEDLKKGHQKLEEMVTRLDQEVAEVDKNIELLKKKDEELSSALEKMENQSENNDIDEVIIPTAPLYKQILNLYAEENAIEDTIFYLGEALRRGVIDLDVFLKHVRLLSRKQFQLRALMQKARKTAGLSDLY
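Steps: Tsg101 binding domain dispensed (10 uM final), compounds pinned in DMSO, FITC-labeled PTAP-motif peptide added (50 nM final); after 20 min binding at room temperature, polarization measured.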
Numbers stand for hits; - = inactive; ? = inconclusive; . = not tested or not shown; ! = not confirmed by another sample. Unless noted, calls come from the whole dose curve.

SMILES	D3 antag	Rango complex inh	DRD3 agonist	Rango dissoc inh	MmCpn inh	TSG101-PTAP inh
O=C(Nc1ccccc1C(F)(F)F)c1ccc(CN2CCC(Cc3ccccc3)CC2)cc1	-52.3	-	-	-	-	-
CCOc1ccccc1-c1c2cc(O)c(=O)cc-2oc2cc(O)c(O)cc12	-58.3	?	-	?	-	?
Cc1ccc(CCNC(=O)CN(c2ccc(C(C)C)cc2)S(=O)(=O)c2c(C)nn(C)c2C)cc1	.	.	-	.	.	.
COc1ccc(CN2C(=O)C(Cc3ccccc3)Nc3ncnc(N4CCOCC4)c32)cc1 (stereo unspecified)	?	?	-	-	-	-
Cn1cc(C(=O)[C@@H]2CCc3nc[nH]c3C2)c2ccccc21	.	.	-	.	.	.
Nc1c2c(nc3ccc(Br)cc13)N(C1CCCCC1)CC2	.	.	.	.	-	.
CCOC(=O)c1cc(OC)c2cccc(CN3CCCC(C)(C(=O)NCCOC)C3)c2c1 (stereo unspecified)	-	.	-	.	.	.
Cc1ccc(-c2csc3ncnc(N4CCN(Cc5ccccc5)CC4)c23)cc1	-	-	-	-	-	-
COc1ccc(-n2c(C)cc(/C=C3\C(=O)NN(c4ccccc4)C3=O)c2C)cc1	-58.5	-	-	-	-	-
c1ccc(COc2cccc(CN3CCc4ccccc4C3)c2)cc1	-87.0	-	-	-	-	-
Nc1nc(N2CCN(C(c3ccccc3)c3ccccc3)CC2)n[nH]1	-	-	-	-	-	-
COc1cc2oc3ccc(C#Cc4ccc(N)cc4)cc3c(=O)c2cc1OC	-	-	-	-	.	.
Cc1c(N2C(=O)CS/C2=N\N=C\c2ccccc2O)c(=O)n(-c2ccccc2)n1C	-	-	39	-	-	-
CC(=O)O[C@H]1[C@@H](O)[C@H](O)[C@H](Oc2c(O)c(C)c3c4c2[C@@H](C)CC[C@@H]4[C@@H](C)C[C@H]3C=C(C)C)O[C@H]1C	-	-	30	-	-	.
COCc1ccc(C(=O)NC2CC(C)(C)Cc3c2cnn3-c2ccc(OC)cc2)o1 (stereo unspecified)	-	-	-	?	-	-
Cc1c(C(=O)Nc2ccccn2)oc2ccccc12	-	-	-	-	-	-
COCCNC(=O)C(c1ccc(C)cc1)N(Cc1ccccc1)C(=O)CCC(=O)Nc1ccccn1 (stereo unspecified)	-	-	-	-	-	-
COc1ccc(OC)c(CNC(=O)CCCn2nc(C)c3c(C)n(-c4ccc(C)cc4)nc3c2=O)c1	.	.	-	.	.	.
CO[C@H]1C=CO[C@@]2(C)Oc3c(C)c(O)c4c(O)c(cc(O)c4c3C2=O)NC(=O)/C(C)=C\C=C/[C@H](C)[C@H](O)[C@@H](C)[C@@H](O)[C@@H](C)[C@H](OC(C)=O)[C@@H]1C	.	.	-	.	.	.
Cc1ccc(Cn2c(C(C)Nc3nc(-c4ccc(Cl)cc4)cs3)nc3cc(C(=O)NCCCO)ccc32)cc1 (stereo unspecified)	-	?	-	-	.	-
CCCCCCCCCCCCN1[C@@H](CC(=O)O)c2cc(C(F)(F)F)ccc2S1(=O)=O	-	-	36.7	-	.	?
COc1ccc(NC2=Nc3ccccc3N[C@@]23C[C@H]2CCCC(=O)N4CC[C@@H](C3)[C@@H]24)cc1	-68.1	-	-	-	.	-
CCOC(=O)c1ccc(NC(=O)C2CC(O)CN2S(=O)(=O)c2ccc(C)cc2)cc1 (stereo unspecified)	-54	-	-	-	-	-
CCC(Oc1ccccc1)C(=O)Nc1ccc2oc(-c3ccc(OC)cc3)nc2c1 (stereo unspecified)	.	.	-	.	.	.
CCOc1ccc(C(=O)CN2CCN(S(=O)(=O)c3ccc(Cl)cc3)CC2)cc1	-57	-	-	-	-	-
